Several values for one entry are separate records, joined by “and”; a condition that tells them apart may be missing. Equal entries are not always repeated. Inconclusive results are not listed. Activity calls are given as the source filed them. Calls come from the whole dose curve; as a rule, active = well fitted cell-killing curve with a large enough effect; inconclusive = small, poorly fitted or top-dose-only effect, or effect the other way; inactive = no such curve, though single readings can be large or run the other way.
Potency is the fitted concentration of half-maximal effect.

The experiment can be described thus: Viability qHTS for spleen associated tyrosine kinase inhibitor (SYKi) drug resistant MV4-11 cells (AID 1963824). Note: nearly all actives have a fitted effect of over 35% in size. The note with it: SYKi-resistant MV4-11 viability, CellTiter-Glo, 72 h; series mostly up to 45 µM. In a few lines:
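SYK inhibitor-resistant MV4-11 AML cells, 500 per well, added to predispensed compounds and incubated 72 hr at 37 C, 5% CO2. Viability measured by CellTiter-Glo luminescence after 10 min at room temperature.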
On to `CCOC(=O)c1cccc(CNc2ccc(N(C)C(=O)Nc3ccccc3)cc2)c1`, for which the Potency was 11.6 µM (active).

With `O=C(OCC1OC(Oc2ccc(O)cc2COC(=O)C2(O)C(O)CCC(=O)C2OC(=O)C2C=CCC2)C(OC(=O)C2C=CCC2)C(O)C1O)C1C=CCC1` (stereo unspecified), the Potency result is “inactive”.

`CC(C)C(C(=O)N(C)C(C)C(N)=O)N(C)C(=O)C1CCCN1C(=O)/C=C/C=C/C(O)C(C)O` (stereo unspecified): the Potency result is “inactive”.

Consider `COc1ccc(C(=O)O[C@H]2C=COC=C3C=C4C(=O)N(C)C(=S)C(=O)N4[C@@H]32)cc1Oc1cc(C=O)ccc1O`, for which the Potency is 2.24 µM (active).

On to `Brc1ccc([C@H]2CN3CCSC3=N2)cc1`, for which the Potency result is “inactive”.

Take `C[C@@H]1O[C@@H](O[C@@H]2[C@@H](O)[C@H](O[C@H]3[C@H](O[C@H]4CC[C@@]5(C)C(CC[C@]6(C)C5CC=C5[C@@H]7CC(C)(C)CC[C@]7(C(=O)O[C@@H]7O[C@H](CO)[C@@H](O)[C@H](O)[C@H]7O[C@@H]7O[C@@H](C)[C@H](O[C@@H]8O[C@@H](C)[C@H](O)[C@@H](O)[C@H]8O)[C@@H](O)[C@H]7O)CC[C@]56C)[C@@]4(C)CO)O[C@H](C(=O)O)[C@@H](O)[C@@H]3O)O[C@H](CO)[C@H]2O)[C@H](O)[C@H](O)[C@H]1O` (stereo partly specified): the viability, % of control is 108% [at 9.25 µM] (inactive).

In the case of `C/C=C/C(O)C1OC(=O)CC1Nc1ccc(C(=O)O)cc1` (stereo unspecified), the Potency result is “inactive”.

In the case of `C[C@@H]1C(=O)OC[C@H]2C(C(=O)O)=C[C@@H]3CC(C)(C)C[C@]312`, the Potency entry was “inactive”.

For the compound `CC(C)(O)c1ccn2c(-c3ccc(F)c(-c4ccc(F)cc4C#N)c3)cnc2c1F`, the Potency was 8.2 µM (active).

Take `C/C=C(\C)C(=O)OC1C(C)C2(O)C(C=C(CO)CC3(O)C(=O)C(C)=CC32)C2C(C)(C)C12OC(=O)C(C)C` (stereo unspecified): the Potency was 0.008 µM (active).

With `Cc1ccc(NC(=O)c2ccc(CN3CCNCC3)cc2)cc1Nc1nccc(-c2cccnc2)n1`, the Potency was 9.2 µM (active) and 16.6 µM (active).

Take `Cc1cn(C2C[C@H](O)[C@@H](CO)O2)c(=O)[nH]c1=O` (stereo partly specified): the Potency entry is “inactive”.

On to `Nc1ncnc2c1nc(Cl)n2C1OC2COP(=O)(O)OC2C1O` (stereo unspecified), for which the Potency is 0.461 µM (active).

Take `Cc1ccc(NS(=O)(=O)c2cc3c(cc2NC(C)CO)NC(=O)CC3)cc1C` (stereo unspecified): the Potency is 10.2 µM (active).

Regarding `CCCCC(=O)N(Cc1ccc(-c2ccccc2-c2nn[nH]n2)cc1)C(C(=O)O)C(C)C` (stereo unspecified), the Potency result is “inactive”.

In the case of `COC(=O)C1=CO[C@@H](O[C@@H]2O[C@H](CO)[C@@H](O)[C@H](O)[C@H]2O)C2C1C(=O)C[C@H]2C` (stereo partly specified), the Potency result was “inactive”.

`OC[C@H]1O[C@@H](OCCc2ccc(O)cc2)[C@H](O)[C@@H](O)[C@@H]1O`: the Potency entry was “inactive”.

On to `O=C1COc2nccc(-c3ccccc3F)c2CN1Cc1cc(C(F)(F)F)cc(C(F)(F)F)c1`, for which the Potency is 16.4 µM (active).

Turning to `Nc1ccc(-c2cccc3c(=O)cc(N4CCOCC4)oc23)cc1`, the Potency was 7.31 µM (active).

`Cc1cc2nc(NCCCO)n(CC(=O)c3cc(C(C)(C)C)c(O)c(C(C)(C)C)c3)c2cc1C`: the Potency is 8.2 µM (active).

In the case of `C[C@@H]1O[C@@H](O[C@H]2[C@@H]3C=CO[C@@H](O[C@@H]4O[C@H](CO)[C@@H](O)[C@H](O)[C@H]4O)[C@@H]3[C@@]3(CO)O[C@@H]23)[C@H](OC(=O)/C=C/c2ccc(O)c(O)c2)[C@H](O)[C@H]1O`, the Potency entry was “inactive”.

Turning to `C=CC(C)(O)CC/C=C(\C)C(=O)O[C@@H]1[C@@H](O)[C@H](OC(C)(C=C)CC/C=C(\C)C(=O)O)O[C@H](CO)[C@H]1OC(=O)/C(C)=C/CCC(C)(O)C=C` (stereo partly specified), the Potency entry is “inactive”.

In the case of `CCOc1cc(CC(=O)NC(CC(C)C)c2ccccc2N2CCCCC2)ccc1C(=O)O` (stereo unspecified), the Potency result was “inactive”.

In the case of `CC1OC(O[C@@H]2[C@H](O)[C@@H](OC3OC(CO)C(O)C(O)C3O)[C@H](OC(=O)[C@]34CCC(C)(C)C[C@H]3C3=CCC5[C@@]6(C)CC[C@H](O[C@@H]7O[C@H](C(=O)O)[C@@H](O)[C@H](O[C@@H]8OC[C@@H](O)[C@H](O)[C@H]8O)[C@H]7O[C@@H]7O[C@H](CO)[C@H](O)[C@H](O)[C@H]7O)[C@@](C)(C=O)C6CC[C@@]5(C)[C@]3(C)C[C@H]4O)O[C@@H]2C)C(O)C(O)C1OC1OCC(O)C(O)C1O` (stereo partly specified), the viability, % of control is 89.9% [at 4.97 µM] (inactive).

Consider `CC(=O)O[C@@H]1CC[C@@]2(C)[C@H](CC[C@@H]3[C@@H]2C[C@H](OC(C)=O)[C@]2(C)[C@@H](C(C)=O)CC[C@@H]32)C1`, for which the Potency is 8.2 µM (active).

For `Cc1cc(C)c(-c2csc(NC(=O)c3ccccc3)n2)c(C)c1`, the Potency is 11.6 µM (active).

Values taken from PubChem BioAssay (NCATS).
